Assay results: the supplement of paper PMC11732987, “Enantioselective OTUD7B fragment discovery through chemoproteomics screening and high-throughput optimisation” (Communications Chemistry, 2025)

Columns and labels:
Assay in all cases: log2 ratio of Biotin-Ahx-Ub-VS probe labelling (fragment/DMSO); higher = less target engagement (more negative = stronger competition), active = hit call of the paper (q ≤ 0.05, log2 ratio ≤ -1)
Details in all cases: compound concentration: 200 uM; treatment time: 3 h
[1] = target: T1, ALG13 (UniProt Q9NP73)
T1 sequence (whole entry): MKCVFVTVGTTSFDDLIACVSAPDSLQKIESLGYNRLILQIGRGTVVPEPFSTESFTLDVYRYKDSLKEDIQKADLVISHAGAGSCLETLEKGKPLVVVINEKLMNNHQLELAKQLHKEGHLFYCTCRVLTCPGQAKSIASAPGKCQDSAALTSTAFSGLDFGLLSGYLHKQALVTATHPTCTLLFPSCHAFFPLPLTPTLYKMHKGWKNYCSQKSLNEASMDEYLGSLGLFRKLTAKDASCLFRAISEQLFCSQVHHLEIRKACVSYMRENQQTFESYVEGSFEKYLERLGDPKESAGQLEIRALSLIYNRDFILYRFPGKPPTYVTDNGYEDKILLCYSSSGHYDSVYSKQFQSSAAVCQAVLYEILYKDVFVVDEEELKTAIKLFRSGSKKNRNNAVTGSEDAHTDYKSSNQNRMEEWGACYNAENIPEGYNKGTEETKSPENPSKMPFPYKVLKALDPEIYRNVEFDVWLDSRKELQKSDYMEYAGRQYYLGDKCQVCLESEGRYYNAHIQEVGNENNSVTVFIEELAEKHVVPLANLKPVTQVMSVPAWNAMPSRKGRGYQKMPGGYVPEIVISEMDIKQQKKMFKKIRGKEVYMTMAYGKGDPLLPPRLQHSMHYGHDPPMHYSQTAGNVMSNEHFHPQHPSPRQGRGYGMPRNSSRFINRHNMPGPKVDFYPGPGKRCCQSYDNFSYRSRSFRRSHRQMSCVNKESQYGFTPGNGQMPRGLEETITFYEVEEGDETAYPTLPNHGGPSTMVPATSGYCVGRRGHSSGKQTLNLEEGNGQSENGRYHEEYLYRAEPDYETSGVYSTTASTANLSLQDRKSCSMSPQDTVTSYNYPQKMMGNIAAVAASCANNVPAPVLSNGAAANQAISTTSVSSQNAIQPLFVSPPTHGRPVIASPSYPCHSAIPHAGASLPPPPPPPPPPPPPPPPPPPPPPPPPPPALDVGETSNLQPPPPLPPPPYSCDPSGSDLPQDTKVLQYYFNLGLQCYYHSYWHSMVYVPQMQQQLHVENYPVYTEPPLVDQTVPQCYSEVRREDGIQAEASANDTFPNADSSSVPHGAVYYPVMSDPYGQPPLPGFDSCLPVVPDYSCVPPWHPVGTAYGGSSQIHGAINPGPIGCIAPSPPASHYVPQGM
Procedure, shortened: (§1)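 HEK293T lysate (495 µg per sample, in Tris/CHAPS/IGEPAL buffer with protease inhibitors) was treated in triplicate with fragment at 200 µM or with DMSO for 3 h. It was then treated with Biotin-Ahx-Ub-VS (0.5 µM final) for 1 h. Labelled DUBs were NeutrAvidin-enriched, digested with LysC and trypsin, and run by diaPASEF LC-MS/MS. Spectronaut label-free quantities were global-median-normalised. Values are average log2 ratios fragment/DMSO by unpaired t-test, using proteins with ≥2 unique peptides.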

[2] = target: ATXN3 (UniProt P54252)
Procedure, shortened: as §1

[3] = target: T2, BAP1 (UniProt Q92560)
T2 sequence (whole entry): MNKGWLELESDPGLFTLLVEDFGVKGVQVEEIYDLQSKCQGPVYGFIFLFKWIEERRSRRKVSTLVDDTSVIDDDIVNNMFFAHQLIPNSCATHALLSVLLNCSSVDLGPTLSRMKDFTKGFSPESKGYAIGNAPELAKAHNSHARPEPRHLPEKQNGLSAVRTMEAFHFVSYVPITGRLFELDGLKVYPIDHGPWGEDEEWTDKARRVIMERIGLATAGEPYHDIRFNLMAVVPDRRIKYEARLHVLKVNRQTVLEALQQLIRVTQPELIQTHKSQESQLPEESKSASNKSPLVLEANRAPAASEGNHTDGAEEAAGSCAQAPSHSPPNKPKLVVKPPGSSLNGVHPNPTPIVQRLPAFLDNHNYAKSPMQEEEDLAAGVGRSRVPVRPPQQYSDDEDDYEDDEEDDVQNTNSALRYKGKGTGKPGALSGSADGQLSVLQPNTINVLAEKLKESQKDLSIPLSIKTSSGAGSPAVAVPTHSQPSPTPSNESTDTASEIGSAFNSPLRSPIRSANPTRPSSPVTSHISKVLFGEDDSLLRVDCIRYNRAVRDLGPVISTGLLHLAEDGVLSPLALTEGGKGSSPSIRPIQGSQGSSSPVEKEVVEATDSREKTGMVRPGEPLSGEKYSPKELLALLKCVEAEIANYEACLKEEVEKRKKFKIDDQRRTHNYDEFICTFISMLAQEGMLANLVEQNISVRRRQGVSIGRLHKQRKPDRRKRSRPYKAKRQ
Procedure, shortened: as §1

[4] = target: EIF3F (UniProt O00303)
Procedure, shortened: as §1

[5] = target: EIF3H (UniProt O15372)
Procedure, shortened: as §1

[6] = target: T3, FAM105A (UniProt Q9NUU6)
T3 sequence (whole entry): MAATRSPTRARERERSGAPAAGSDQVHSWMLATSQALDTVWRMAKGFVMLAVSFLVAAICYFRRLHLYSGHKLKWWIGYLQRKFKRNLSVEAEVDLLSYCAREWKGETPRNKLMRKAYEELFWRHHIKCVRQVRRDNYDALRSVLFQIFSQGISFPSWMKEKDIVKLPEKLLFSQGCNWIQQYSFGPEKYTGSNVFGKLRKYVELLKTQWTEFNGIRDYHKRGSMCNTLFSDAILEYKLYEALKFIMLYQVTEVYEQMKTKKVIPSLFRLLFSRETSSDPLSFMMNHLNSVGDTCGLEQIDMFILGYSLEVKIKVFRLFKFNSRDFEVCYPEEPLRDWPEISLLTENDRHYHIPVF
Procedure, shortened: as §1

[7] = target: OTUB1 (UniProt Q96FW1)
Procedure, shortened: as §1

[8] = target: T4, OTUD4 (UniProt Q01804)
T4 sequence (whole entry): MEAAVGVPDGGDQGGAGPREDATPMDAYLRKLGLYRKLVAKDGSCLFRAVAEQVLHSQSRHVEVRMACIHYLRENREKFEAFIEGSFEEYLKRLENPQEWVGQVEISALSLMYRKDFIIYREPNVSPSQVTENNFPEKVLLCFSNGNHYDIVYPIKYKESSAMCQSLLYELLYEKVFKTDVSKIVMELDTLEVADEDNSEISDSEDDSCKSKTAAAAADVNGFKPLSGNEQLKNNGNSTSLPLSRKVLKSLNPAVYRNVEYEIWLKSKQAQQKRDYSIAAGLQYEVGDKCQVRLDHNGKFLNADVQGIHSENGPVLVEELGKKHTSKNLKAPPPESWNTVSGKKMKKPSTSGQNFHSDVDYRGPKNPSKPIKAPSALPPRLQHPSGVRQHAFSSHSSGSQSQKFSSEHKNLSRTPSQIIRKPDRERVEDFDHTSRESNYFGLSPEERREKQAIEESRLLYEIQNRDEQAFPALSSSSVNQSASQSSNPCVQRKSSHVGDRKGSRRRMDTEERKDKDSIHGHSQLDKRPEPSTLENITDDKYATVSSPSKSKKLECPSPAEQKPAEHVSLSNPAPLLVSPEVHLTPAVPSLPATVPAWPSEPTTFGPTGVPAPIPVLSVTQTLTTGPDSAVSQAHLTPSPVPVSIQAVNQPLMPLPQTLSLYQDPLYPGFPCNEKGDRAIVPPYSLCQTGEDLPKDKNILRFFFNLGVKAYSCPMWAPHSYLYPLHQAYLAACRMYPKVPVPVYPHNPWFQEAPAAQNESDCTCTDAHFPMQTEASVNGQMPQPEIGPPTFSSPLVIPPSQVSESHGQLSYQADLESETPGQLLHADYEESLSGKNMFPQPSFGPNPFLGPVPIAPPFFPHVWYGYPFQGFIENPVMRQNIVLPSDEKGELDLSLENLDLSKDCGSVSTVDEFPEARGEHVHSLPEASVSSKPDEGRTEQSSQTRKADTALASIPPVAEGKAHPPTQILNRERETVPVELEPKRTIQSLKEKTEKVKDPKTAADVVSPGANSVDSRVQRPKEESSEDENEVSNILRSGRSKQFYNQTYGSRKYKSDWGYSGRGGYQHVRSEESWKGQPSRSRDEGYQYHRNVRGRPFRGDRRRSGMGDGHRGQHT
Procedure, shortened: as §1

[9] = target: T5, OTUD5 (UniProt Q96G74)
T5 sequence (whole entry): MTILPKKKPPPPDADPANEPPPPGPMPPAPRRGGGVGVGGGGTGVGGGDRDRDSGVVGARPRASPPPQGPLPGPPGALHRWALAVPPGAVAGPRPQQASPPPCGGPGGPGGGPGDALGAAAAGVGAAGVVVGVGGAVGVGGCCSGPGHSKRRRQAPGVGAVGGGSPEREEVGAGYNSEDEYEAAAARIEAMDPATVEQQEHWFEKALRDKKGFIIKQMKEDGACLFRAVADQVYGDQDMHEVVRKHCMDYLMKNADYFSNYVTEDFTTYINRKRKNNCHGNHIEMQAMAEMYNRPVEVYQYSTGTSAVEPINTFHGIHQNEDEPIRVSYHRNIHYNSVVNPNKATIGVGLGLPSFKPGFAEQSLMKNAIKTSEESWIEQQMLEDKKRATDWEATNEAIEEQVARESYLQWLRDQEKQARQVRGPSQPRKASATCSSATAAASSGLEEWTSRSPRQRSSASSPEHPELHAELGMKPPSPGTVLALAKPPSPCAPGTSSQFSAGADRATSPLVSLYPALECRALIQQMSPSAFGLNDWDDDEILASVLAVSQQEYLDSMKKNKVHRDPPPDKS
Procedure, shortened: as §1

Measured: log2 ratio of Biotin-Ahx-Ub-VS probe labelling

Sequence of OTUB1 (Q96FW1 whole entry): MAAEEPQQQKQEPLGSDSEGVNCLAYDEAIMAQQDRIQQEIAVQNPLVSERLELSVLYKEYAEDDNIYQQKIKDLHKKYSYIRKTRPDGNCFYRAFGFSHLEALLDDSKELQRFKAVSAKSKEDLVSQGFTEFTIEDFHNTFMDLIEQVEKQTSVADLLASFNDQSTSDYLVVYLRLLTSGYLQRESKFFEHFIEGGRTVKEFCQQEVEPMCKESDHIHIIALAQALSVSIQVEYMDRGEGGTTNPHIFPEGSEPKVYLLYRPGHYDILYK
Sequence of EIF3H (O15372 whole entry): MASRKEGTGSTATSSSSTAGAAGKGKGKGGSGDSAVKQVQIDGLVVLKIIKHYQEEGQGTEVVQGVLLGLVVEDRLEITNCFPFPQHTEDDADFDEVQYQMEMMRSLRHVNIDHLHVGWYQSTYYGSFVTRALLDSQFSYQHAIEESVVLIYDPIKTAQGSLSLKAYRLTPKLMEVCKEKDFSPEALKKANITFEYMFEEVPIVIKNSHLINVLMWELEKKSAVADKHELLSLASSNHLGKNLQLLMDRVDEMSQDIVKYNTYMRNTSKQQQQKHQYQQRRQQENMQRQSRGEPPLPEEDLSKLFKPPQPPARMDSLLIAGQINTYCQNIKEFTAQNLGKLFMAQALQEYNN
Sequence of ATXN3 (P54252 whole entry): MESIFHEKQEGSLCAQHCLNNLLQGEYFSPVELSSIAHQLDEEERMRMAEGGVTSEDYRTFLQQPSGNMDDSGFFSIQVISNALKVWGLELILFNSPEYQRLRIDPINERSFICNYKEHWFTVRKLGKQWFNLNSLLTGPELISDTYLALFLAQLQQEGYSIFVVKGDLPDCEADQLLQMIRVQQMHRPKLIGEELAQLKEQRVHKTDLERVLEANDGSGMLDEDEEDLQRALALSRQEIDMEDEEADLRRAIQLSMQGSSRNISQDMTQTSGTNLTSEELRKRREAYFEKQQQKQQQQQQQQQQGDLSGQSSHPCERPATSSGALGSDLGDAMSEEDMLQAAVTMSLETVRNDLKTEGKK
Sequence of EIF3F (O00303 whole entry): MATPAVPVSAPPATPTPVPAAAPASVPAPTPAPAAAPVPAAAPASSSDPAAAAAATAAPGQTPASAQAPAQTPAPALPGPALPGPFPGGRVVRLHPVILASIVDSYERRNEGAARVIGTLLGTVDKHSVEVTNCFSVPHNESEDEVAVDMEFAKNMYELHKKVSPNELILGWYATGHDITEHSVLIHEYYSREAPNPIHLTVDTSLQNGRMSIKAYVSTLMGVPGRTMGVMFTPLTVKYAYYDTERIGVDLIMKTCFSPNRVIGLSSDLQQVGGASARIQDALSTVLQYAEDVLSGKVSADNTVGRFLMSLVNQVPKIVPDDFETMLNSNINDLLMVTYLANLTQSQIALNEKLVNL

Cn1cc(CN(Cc2ccc(Cl)cc2)C(=O)CCl)cn1
inactive: [1] -0.382 | [2] -0.833 | [3] -0.944 | [4] -0.0957 | [5] 0.132 | [6] -0.189 | [7] -0.095 | [8] 0.0527 | [9] -0.592
